These results are taken from PubChem BioAssay (EPA / NIEHS).

Test [1] is described as follows: CCTE_Shafer_MEA_acute_LDH: CCTE's Lactate Dehydrogenase Assay for Cytotoxicity in the Neural Acute Assay, Shafer Lab (AID 2284086; active = hit-call score of the fitted dose curve at least 0.9, where 1 is the maximum;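 note: active means LDH release rises above DMSO vehicle level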). In a few lines: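 Released lactate dehydrogenase, read at 490 nm, indicated cytotoxicity after acute 40-min compound treatment of rat cortical neuron networks grown on 48-well MEA plates.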
Test [2] is described as follows: CCTE_Shafer_MEA_dev_mutual_information_norm: CCTE's Neural Network Formation Assay for Mutual Information Normalization, Shafer Lab (AID 2284091).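 For AC50: mutual information between electrodes summarised as area under curve across four recording days; potency is for a decrease in mutual information relative to DMSO.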 An outline of the steps: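 Developing rat cortical networks on 16-electrode MEA wells are treated throughout formation (DIV 0–12). Shared electrode information is recorded four times, converted to area-under-curve, and fitted for decreases against DMSO vehicle.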

Test [3] can be described thus: CCTE_Shafer_MEA_dev_correlation_coefficient_mean: CCTE's Neural Network Formation Assay for Mean Correlation Coefficient, Shafer Lab (AID 2284093).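 For AC50: well mean pairwise spike train correlation integrated as AUC over recording days 5 to 12; potency fitted for loss of correlation relative to DMSO vehicle wells.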 An outline of the steps:
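Read-out: well-mean correlation coefficient of spike trains between electrode pairs, collapsed over four recording days as trapezoidal area-under-the-curve. Developing rat cortical neuron networks grown on MEAs received test chemical continuously from plating.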

The nature of test [4]: CCTE_Mundy_HCI_Cortical_Synap_Neur_Matur_NeuriteSpotCountPerNeuriteLength: CCTE's Synaptogenesis and Neurite Maturation Assay in rat cortical cells for Neurite Spot Count per Neurite Length, Mundy Lab (AID 2284210). In a few lines: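 Primary rat cortical neurons, compound exposure DIV 7–12, 288.33 h endpoint. Hoechst, anti-MAP2 and anti-synaptophysin labelling; neurite-associated puncta per neurite length scored by automated imaging relative to DMSO controls.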

Test [5] can be described thus: CCTE_Mundy_HCI_Cortical_Synap_Neur_Matur_BPCount: CCTE's Synaptogenesis and Neurite Maturation Assay in rat cortical cells for Branch Point Count, Mundy Lab (AID 2284211). The procedure:
CCTE_Mundy_HCI_Cortical_Synap&Neurite_Matur is a multiplexed, cell-based-readout assay that uses rat primary cortical cells with measurements taken at 288.33 hours after chemical dosing in a microplate: 96-well plate.CCTE_Mundy_HCI_Cortical_Synap_Neur_Matur_BPCount is one of eight components of the CCTE_Mundy_HCI_Cortical_Synap&Neurite_Matur assay. It measures synaptogenesis and neurite maturation related to number of branch points using High Content Imaging of fluorescently labelled markers.[…] Using a type of morphology reporter, loss -of-signal activity can be used to understand developmental effects.
Cells are plated onto 96 well plates and allowed 2 hr for attachment to the substrate. At days in vitro (DIV) 5, Cytosine Arabinoside (AraC) is added to arrest glial cell growth. Chemicals are dosed and a media change is performed at DIV 7 of differentiation and is continued through DIV 12 when the experiment is terminated. Cells are fixed with […] and Hoechst Dye. Cells are stained using Millipore Mouse anti-MAP2MAB3418 (1:800) and Millipore Rabbit anti-Synaptophysinsc-1750 (1:250) primary antibodies and Alexa Fluor-488 goat anti-mouse and AlexaFluor-546 goat anti-rabbit secondary antibodies to label neuronal cell nuclei, synapses and neurites. A Cellomics ArrayScan VTi HCS Reader is used for automated image acquisition and analysis of neurite outgrowth.

The nature of test [6]: UKN2_HCS_IMR90_neural_migration: University of Konstanz (UKN) Leist Lab Neural Crest Cell Migration Assay in human induced IMR90 Pluripotent Stem Cells (UKN2) (AID 2284204). The following applies: actives raise or lower the signal. In a few lines:
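Migration of human IMR90-derived neural crest cells into a stopper-defined gap is imaged after 24 h chemical treatment. Activity is fitted bidirectionally relative to DMSO.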

A short description of test [7]: UKN4_HCS_LUHMES_neurite_outgrowth: University of Konstanz (UKN) Leist Lab Neurite Outgrowth Assay in human LUHMES cells (UKN4) (AID 2284206). The following applies: actives raise or lower the signal. In a few lines:
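2-day-differentiated LUHMES, 24 h cpd exposure, live calcein-AM + H-33342 stain, HCS fluorescence imaging of neurite area; DMSO = baseline, bidirectional fit.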

Test [8] can be described thus: IUF_NPC1b_proliferation_BrdU_72hr: Leibniz Research Institute for Environmental Medicine (IUF) 72-hour Neural Progenitor Cell Bromodeoxyuridine (BrdU) Proliferation Assay (NPC1b) (AID 2284207). In a few lines:
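Proliferation of primary human neural progenitor cells: 72 h compound treatment at 37C, 5% CO2, pH 7.2-7.6, in EGF/FGF-containing medium. Readout is BrdU uptake (last 16 h) by chemiluminescent ELISA, normalised to DMSO.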

Test [9] can be described thus: IUF_NPC1a_proliferation_area_72hr: Leibniz Research Institute for Environmental Medicine (IUF) 72-hour Neural Progenitor Cell Proliferation Area Assay (NPC1a) (AID 2284208). In a few lines:
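Read-out: increase in sphere area over 72 h by automated phase-contrast imaging, fitted in positive direction versus DMSO baseline. One hNPC sphere (0.25-0.35 mm) per well in EGF/FGF medium; growth-factor withdrawal served as positive control.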

Test [10] can be described thus: IUF_NPC1_viability_72hr: Viability Assessment at 72 hours in the Leibniz Research Institute for Environmental Medicine (IUF) Neural Progenitor Cell Proliferation Assay (NPC1) (AID 2284209). In a few lines:
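Each well receives one 0.3 mm progenitor sphere from fetal brain cortex; test chemical is added at plating and left three days. Viability comes from alamar blue fluorescence, multiplexed with LDH and BrdU readouts in the same well.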

Records with an inconclusive call do not appear. The source holds several records for some structures; these can differ, active in one and inactive in another. Activity calls are given as the source filed them. Rule for the calls, unless noted: active = hit-call score of the fitted dose curve at least 0.9, where 1 is the maximum; inactive = score below 0.9.

`CCOC(=O)c1ccccc1C(=C1C=C(Br)C(=O)C(Br)=C1)c1cc(Br)c(O)c(Br)c1`: the call in test [1] was inactive.

For `CO[Si](OC)(OC)c1ccccc1`, the outcome in [1] was inactive.

Turning to `CCOC(F)(F)C(F)(F)C(F)(F)C(F)(F)F`, the compound was called inactive in test [2] and in [3].

On to `CCCCC(CC)COCC1CO1` (stereo not given), for which, in [1], the compound was called inactive.

For the compound `CN1C(=O)N(C)C(O)C1O` (stereo not given), in test [1], the outcome was inactive.

For `C=C[Si](OC(C)=O)(OC(C)=O)OC(C)=O`, the compound was classed as inactive in test [1].

Turning to `c1ccc2c(c1)ccc1cc3c(ccc4ccccc43)cc12`, the compound was classed as inactive in test [2] and in test [3].

In the case of `O=C(c1ccc(O)cc1)c1ccc(O)cc1O`, the compound was classed as inactive in test [1].

Take `CC=CC(F)(F)C(F)(F)C(F)(F)F`: the result in test [2] was inactive. For the same compound, in test [3], the AC50 (commonly the concentration giving half of the maximal activity seen) is 3.71 µM (active).

As to `N[C@H]1C(O)O[C@H](CO)[C@H](O)[C@@H]1O` (stereo not given in full), the compound was called inactive in [2], in test [4] and in test [5]. Besides, the AC50 in test [3] was 25.4 µM (active).

On to `CCCCC(CC)COC(=O)c1ccccc1O` (stereo not given), for which the call in [1] was inactive.

Consider `Nc1ccc(N)c(Cl)c1`, for which the compound was classed as inactive in test [1].

Take `Nc1ncn([C@@H]2O[C@H](CO)[C@@H](O)[C@H]2O)c(=O)n1`: the compound was called inactive in [1], in [2], in [3], in test [6], in [9] and in test [10]. Besides, the outcome in [4] and in test [5] was inactive. Moreover, the AC50 in [2] is 1.39 µM (active); in test [3], 2.91 µM (active); in test [7] it was 13 µM (active); in test [8], 253 nM (active).

Regarding `COC(F)(F)C(F)(C(F)(F)F)C(F)(F)F`, the call in test [2] and in test [3] was inactive.

Consider `FC(F)=C(F)OC(F)(F)C(F)(F)C(F)(F)F`, for which the compound was classed as inactive in test [2] and in [3].

Turning to `O=C1CCCN1CCO`, the outcome in test [1] was inactive.

For `CCO[Si](C)(OCC)OCC`, in [1], the compound was classed as inactive.

With `CN(C)c1ccc(C(=N)c2ccc(N(C)C)cc2)cc1`, the AC50 was 0.975 µM (active) in test [2] and 1.71 µM (active) in test [3].

As for `CC1(C)S[C@@H]2[C@H](NC(=O)COc3ccccc3)C(=O)N2[C@H]1C(=O)O`, the call in test [2], in [3], in [8], in test [9], in test [10] and in test [4] was inactive. Also, the outcome in [5] was inactive.
